For five compounds, composite z-score and z-score results are on record in PubChem BioAssay.

Assay [1] in a line: small molecules captured by biotinylated probe aFSTL3 – biochemical, small-molecule microarray, fluorescence 635/667, stem cell growth factor project, primary screen (AID 1064).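 Note: measures binding of the biotinylated anti-FSTL3 antibody to printed compounds.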 Conditions: higher = more signal.
Assay [2] is described as follows: binders from COS7 lysate, DM2A8 probe, primary screen, torsin A project, cell lysate, small-molecule microarray, fluorescence 635/667 (AID 1065). The following applies: higher = more signal, COS7 lysate expressing mutant human TOR1A.
Assay [3] in a line: small molecules captured by biotinylated probe aFGF2 – biochemical, small-molecule microarray, fluorescence 635/667, stem cell growth factor project, primary screen (AID 1067).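 Note: measures binding of biotinylated aFGF2 protein to printed compounds on slides; z-score merges feature fluorescence and signal-to-noise across triplicate slides.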 Conditions: higher = more signal.
Assay [4] in a line: small molecules captured by biotinylated probe aFGF10 – biochemical, small-molecule microarray, fluorescence 635/667, stem cell growth factor project, primary screen (AID 1071).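 Note: score merges 667 nm spot intensity and signal to noise from triplicate slides.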 Conditions: higher = more signal.
For assay [5], the target named is Neurogenic locus notch homolog protein 2 (Homo sapiens) (UniProt Q04721). The assay can be described thus: small molecules binding Notch2 protein – biochemical, small-molecule microarray, 635 nm fluorescence, stem cell growth factors, primary screen (AID 1073). The following applies: higher = more signal.
The target of assay [6] is Pro-neuregulin-1, membrane-bound isoform (Homo sapiens) (UniProt Q02297). The assay can be described thus: small molecules binding neuregulin-1 protein – biochemical, small-molecule microarray, fluorescence 635/667, psychiatric disease protein project, primary screen (AID 1075).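 Note: score combines 667 nm spot fluorescence with signal to noise.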 The following applies: NRG1 binding, 635 nm fluorescence, higher = more signal.
Assay [7] deals with Neuregulin-1 EGF-like domain. As to the kind of experiment: small molecules binding NRG1 EGF domain – biochemical, small-molecule microarray, 635 nm fluorescence, primary screen (AID 1081).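 Note: binding of the protein to compounds printed on small-molecule microarray slides.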 Conditions: higher = more signal.
Assay [8] in a line: FRG1 expression reporter modulators in myotubes – cell-based, C2C12 myotubes, firefly/Renilla luciferase, luminescence, FRG1 inhibition for FSHD, primary screen (AID 1084). The following applies: FRG1 promoter luciferase, higher = more signal, called active from +8 up or from −8 down.
Assay [9] in a line: small molecules captured by biotinylated probe aFST – biochemical, small-molecule microarray, fluorescence 635/667, stem cell growth factor project, primary screen (AID 1086).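 Note: score merges 667 nm fluorescence with signal-to-noise of each printed compound spot.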 The following applies: higher = more signal.
Assay [10] is described as follows: binders of probe aHhip on microarray, primary screen, stem cell growth factor project, biochemical, small-molecule microarray, fluorescence 635/667 (AID 1087).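 Note: score merges spot fluorescence at 667nm with spot signal to noise ratio.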 Conditions: higher = more signal.
Assay [11] concerns PRMT1 (protein arginine N-methyltransferase 1). The assay can be described thus: small molecules binding arginine methyltransferase PRMT1 – biochemical, small-molecule microarray, 635 nm fluorescence, primary screen (AID 1088).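 Note: binding of Prmt1 protein to compounds spotted on small-molecule microarray slides.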 The following applies: higher = more signal.
The nature of assay [12]: growth effects on S. cerevisiae YJM789 – YJM789 clinical isolate, OD600, 24 h, basal, primary screen (AID 1089).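 Note: growth of clinical yeast isolate S. cerevisiae YJM 789 seeded 1000 cells per well; test concentration not given here.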 The following applies: higher = more signal, called active from +8 up or from −8 down.
Assay [13] is described as follows: S. pombe growth modifiers, basal conditions – strain 972, OD600, 24 h, no modulator, primary screen (AID 1090).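 Note: basal condition with compound alone and no growth modifier present; test concentration not given here.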 Conditions: S. pombe 972 growth, higher = more signal, called active from +8 up or from −8 down.
Assay [14] can be described thus: budding yeast growth modifiers under rapamycin – strain BY4716, OD600, 96 h, primary screen (AID 1091). Note: test concentration not given here. The following applies: S. cerevisiae BY4716 + rapamycin, higher = more signal, called active from +8 up or from −8 down.
Assay [15] has as its target Torsin-1A-interacting protein 2 (Homo sapiens) (UniProt Q8NFQ8). As to the kind of experiment: small molecules binding lysate-expressed LULL1 – cell lysate, human LULL1 lysate, 635/667 nm fluorescence, primary screen (AID 1092).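 Note: score merges per-feature 667 nm fluorescence with signal-to-noise.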 The following applies: small-molecule microarray, hLULL1 lysate binding, 635 nm fluorescence; higher = more signal.
A short description of assay [16]: optical density change of DRC41 E. coli – strain DRC41, OD650, 24 h, E. coli filamentation project, primary screen (AID 1093).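 Note: MC1000 strain lacking acrAB efflux and sulA so SOS filamentation is blocked; test concentration not given here.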 The following applies: E. coli DRC41 growth, higher = more signal, called active from +8 up or from −8 down.
The nature of assay [17]: probe aLefty2 binding to arrayed compounds – biochemical, biotinylated probe, 635/667 nm fluorescence, primary screen (AID 1094).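 Note: score merges spot fluorescence near 667 nm with spot signal-to-noise ratio.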 The following applies: small-molecule microarray, higher = more signal.
Assay [18] has as its system Noggin (protein binding on small-molecule microarray). The assay can be described thus: small molecules binding Noggin protein – biochemical, 635/667 nm fluorescence, primary screen (AID 1095).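 Note: score merges 667 nm feature fluorescence with signal to noise over triplicate slides.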 Conditions: 635 nm fluorescence, higher = more signal.
The target in assay [19] is Neurogenic locus notch homolog protein 3 (Homo sapiens) (UniProt Q9UM47). The assay can be described thus: small molecules binding NOTCH3 protein – biochemical, 635/667 nm fluorescence, primary screen (AID 1096). Conditions: small-molecule microarray, 635 nm fluorescence, higher = more signal.
The nature of assay [20]: probe aEGFR binding to arrayed compounds – biochemical, biotinylated probe, 635/667 nm fluorescence, primary screen (AID 1097).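 Note: probe is a biotinylated anti-EGFR antibody binding compounds printed on slides; score combines fluorescence near 667 nm and signal to noise of each spot.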 The following applies: small-molecule microarray, higher = more signal.

Calls of active or inactive are those of the source.

Chain of Neurogenic locus notch homolog protein 2 (Homo sapiens) (Q04721 whole entry, looked up, canonical isoform): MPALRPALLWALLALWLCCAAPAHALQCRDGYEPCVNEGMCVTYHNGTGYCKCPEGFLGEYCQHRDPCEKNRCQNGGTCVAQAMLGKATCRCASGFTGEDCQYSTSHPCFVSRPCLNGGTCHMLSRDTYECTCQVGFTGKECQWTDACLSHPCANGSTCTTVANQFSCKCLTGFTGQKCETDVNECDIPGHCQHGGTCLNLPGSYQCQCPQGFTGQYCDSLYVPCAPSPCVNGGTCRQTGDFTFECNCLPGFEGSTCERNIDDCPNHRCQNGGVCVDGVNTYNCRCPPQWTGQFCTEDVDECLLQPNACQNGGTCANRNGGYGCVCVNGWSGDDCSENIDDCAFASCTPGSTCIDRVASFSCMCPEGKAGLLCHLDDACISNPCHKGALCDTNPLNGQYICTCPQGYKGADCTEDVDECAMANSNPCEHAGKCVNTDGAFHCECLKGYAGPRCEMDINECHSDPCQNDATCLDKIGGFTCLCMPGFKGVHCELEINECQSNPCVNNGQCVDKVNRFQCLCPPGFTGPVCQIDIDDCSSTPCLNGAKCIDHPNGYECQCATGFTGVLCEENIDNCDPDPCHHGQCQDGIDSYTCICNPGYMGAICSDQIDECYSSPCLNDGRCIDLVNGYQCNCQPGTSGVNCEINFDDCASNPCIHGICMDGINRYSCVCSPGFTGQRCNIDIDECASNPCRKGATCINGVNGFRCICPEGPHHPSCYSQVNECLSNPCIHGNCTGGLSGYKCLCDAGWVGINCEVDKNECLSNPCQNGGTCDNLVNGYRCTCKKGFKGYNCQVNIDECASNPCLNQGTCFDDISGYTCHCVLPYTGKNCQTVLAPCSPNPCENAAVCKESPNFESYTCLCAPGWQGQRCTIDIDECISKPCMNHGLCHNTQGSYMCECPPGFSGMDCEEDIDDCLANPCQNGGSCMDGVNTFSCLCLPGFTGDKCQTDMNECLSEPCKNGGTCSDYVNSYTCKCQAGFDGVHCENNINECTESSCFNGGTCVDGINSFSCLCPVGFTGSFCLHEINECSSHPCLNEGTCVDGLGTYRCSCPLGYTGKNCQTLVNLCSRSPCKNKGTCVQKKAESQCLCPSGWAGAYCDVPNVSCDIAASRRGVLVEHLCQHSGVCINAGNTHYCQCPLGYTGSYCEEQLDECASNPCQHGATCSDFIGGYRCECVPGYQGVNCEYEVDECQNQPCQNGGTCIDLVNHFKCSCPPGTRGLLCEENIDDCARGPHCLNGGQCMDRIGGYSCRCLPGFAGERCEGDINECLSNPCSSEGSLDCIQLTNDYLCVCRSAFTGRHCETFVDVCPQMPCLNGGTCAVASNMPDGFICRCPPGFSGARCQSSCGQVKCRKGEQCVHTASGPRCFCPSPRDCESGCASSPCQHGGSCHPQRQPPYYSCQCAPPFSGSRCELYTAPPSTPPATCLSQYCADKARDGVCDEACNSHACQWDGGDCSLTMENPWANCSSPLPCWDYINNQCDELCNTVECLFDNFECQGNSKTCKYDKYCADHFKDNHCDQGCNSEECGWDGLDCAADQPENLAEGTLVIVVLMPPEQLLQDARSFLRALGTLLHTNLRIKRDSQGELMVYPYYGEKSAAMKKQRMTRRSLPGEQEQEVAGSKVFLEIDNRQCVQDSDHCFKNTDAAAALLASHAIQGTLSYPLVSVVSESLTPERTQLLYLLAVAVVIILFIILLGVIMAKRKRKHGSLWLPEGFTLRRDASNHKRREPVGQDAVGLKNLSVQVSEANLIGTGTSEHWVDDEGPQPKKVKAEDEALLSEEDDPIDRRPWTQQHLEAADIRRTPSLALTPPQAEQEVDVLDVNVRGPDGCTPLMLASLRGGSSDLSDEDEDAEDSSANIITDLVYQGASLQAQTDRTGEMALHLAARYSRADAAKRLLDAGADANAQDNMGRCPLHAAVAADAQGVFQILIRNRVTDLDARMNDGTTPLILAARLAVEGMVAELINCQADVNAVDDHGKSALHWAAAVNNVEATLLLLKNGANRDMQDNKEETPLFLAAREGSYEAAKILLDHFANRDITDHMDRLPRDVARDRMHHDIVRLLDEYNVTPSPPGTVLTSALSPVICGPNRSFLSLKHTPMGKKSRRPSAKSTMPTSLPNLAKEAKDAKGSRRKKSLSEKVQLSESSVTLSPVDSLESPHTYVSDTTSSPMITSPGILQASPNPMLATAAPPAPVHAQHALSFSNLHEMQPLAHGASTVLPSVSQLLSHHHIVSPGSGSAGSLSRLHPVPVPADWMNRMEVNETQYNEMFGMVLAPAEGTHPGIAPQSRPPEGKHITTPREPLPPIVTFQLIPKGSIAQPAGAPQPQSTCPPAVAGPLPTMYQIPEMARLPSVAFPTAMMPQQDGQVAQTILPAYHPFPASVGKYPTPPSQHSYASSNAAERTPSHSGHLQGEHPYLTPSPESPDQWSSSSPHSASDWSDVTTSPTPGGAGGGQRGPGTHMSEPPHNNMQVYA
Chain of Neurogenic locus notch homolog protein 3 (Homo sapiens) (Q9UM47 whole entry, looked up): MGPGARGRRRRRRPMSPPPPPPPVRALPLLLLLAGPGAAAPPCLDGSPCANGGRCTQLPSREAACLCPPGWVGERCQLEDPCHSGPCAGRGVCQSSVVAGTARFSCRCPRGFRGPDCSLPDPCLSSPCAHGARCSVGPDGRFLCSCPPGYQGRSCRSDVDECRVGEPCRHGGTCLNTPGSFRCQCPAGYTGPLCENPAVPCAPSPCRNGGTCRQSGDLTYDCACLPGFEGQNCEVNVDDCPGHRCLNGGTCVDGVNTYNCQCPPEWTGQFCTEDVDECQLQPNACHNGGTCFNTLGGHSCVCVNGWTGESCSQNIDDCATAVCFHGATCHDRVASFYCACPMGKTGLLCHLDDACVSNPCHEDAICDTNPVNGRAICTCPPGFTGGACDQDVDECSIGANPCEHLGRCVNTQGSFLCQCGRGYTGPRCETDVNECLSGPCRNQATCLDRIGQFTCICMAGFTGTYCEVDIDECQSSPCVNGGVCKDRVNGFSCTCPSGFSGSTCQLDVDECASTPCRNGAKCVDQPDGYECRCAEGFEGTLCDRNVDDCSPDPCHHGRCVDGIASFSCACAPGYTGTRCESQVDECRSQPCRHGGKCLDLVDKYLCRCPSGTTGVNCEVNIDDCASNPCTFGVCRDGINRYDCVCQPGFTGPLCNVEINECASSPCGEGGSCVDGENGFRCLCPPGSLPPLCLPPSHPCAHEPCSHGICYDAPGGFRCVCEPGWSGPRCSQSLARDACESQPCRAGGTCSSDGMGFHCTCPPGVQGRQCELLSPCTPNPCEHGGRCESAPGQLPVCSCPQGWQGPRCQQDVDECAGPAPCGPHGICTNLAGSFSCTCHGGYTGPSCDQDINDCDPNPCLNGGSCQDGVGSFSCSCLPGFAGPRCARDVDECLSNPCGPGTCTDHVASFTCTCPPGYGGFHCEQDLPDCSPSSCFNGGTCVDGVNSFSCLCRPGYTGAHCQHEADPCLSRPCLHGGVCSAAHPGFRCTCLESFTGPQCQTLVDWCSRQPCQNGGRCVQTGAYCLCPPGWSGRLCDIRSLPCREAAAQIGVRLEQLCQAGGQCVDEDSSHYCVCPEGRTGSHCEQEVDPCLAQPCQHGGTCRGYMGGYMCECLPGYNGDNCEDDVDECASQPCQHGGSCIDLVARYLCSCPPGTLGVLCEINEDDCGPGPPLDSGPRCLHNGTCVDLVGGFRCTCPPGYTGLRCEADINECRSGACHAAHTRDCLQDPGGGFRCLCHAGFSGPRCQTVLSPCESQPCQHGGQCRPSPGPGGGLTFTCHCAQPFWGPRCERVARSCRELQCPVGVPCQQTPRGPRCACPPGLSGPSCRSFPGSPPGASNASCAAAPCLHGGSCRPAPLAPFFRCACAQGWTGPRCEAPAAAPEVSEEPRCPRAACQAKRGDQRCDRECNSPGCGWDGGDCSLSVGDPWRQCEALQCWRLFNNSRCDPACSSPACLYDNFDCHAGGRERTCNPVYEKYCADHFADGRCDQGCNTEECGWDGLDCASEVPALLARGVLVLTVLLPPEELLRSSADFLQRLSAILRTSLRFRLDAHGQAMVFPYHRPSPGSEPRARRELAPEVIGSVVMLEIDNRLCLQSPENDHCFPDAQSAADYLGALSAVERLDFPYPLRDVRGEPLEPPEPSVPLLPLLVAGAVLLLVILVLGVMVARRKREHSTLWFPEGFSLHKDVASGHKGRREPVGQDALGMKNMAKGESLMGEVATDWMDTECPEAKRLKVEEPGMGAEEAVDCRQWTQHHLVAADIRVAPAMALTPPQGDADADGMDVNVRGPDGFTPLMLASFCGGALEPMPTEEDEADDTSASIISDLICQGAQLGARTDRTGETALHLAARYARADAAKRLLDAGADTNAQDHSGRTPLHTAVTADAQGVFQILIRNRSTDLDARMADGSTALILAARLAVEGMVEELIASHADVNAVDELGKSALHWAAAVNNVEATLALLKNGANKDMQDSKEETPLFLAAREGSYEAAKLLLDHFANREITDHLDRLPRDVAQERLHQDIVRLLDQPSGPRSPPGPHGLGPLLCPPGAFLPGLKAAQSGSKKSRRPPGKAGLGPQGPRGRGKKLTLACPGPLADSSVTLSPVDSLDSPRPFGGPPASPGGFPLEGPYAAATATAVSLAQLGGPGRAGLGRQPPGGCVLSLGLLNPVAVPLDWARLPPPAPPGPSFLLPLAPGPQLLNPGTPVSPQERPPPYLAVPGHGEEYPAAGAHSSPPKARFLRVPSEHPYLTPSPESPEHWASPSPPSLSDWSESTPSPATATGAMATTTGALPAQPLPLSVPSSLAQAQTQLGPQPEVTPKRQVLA

Regarding `COCCCNC(=O)[C@@]1(Cc2ccccc2N=[N+]=[N-])N=C(c2ccc(OCCCO)cc2)O[C@H]1c1ccccc1`, the composite z-score worked out at 0.6 in assay [1]; 2.55 in assay [2]; 0.153 in assay [3]; 0.904 in [4]; 0.629 in assay [5]; 1.38 in assay [6]. Also, the composite z-score in [7] is 1.17; in assay [9], 0.404; in [10] it was 0.212; in [11], 1.55; in assay [15], 3.1; in [17], 0.0894. Moreover, the figures for the composite z-score in assay [18], in assay [19] and in assay [20] were 0.923, 0.74 and -0.096, respectively. The z-score is -1.98 (inactive) in [8]; -0.22 (inactive) in assay [12]; -1.17 (inactive) in [13]; 0.388 (inactive) in [14]; 0.478 (inactive) in assay [16].

`O=C1NC(=O)C2C1C=CC(C(O)c1ccco1)N2Nc1ccccn1` (stereo not given): the composite z-score is -0.156 in [1]; -0.156 in [2]; -0.0907 in [3]; -0.0923 in assay [4]; 0.076 in assay [5]; -0.0825 in assay [6]. Also, the composite z-score in assay [7] is 1.08; in assay [9], 0.055; in [10], 0.154; in assay [11], 0.184; in assay [15], 0.147; in assay [17], -0.121. For the same compound, the composite z-score in [18] was -0.119; in [19], -0.509; in [20] it was -0.0259. Further, the z-score was 1.41 (inactive) in [8]; 0.493 (inactive) in [12]; 0.652 (inactive) in [13]; 0.637 (inactive) in [14]; -0.87 (inactive) in assay [16].

Regarding `CCCC[C@@H]1C[C@H]1[C@@H](NC(=O)c1ccccc1)c1ccc(C(F)(F)F)cc1`, the composite z-score in assay [1] was 0.79; in [2], -1.02; in [3], -0.0908; in assay [4], -0.333; in assay [5] it was -0.601; in assay [6], -0.612. In addition, the composite z-score was -0.521 in [7]; 0.0249 in assay [9]; -0.175 in assay [10]; -0.914 in assay [11]; -0.962 in [15]; 0.161 in assay [17]. Moreover, the composite z-score was 0.337 in [18], -0.769 in assay [19] and -0.15 in [20]. Also, the z-score was -0.858 (inactive) in assay [8]; 0.82 (inactive) in [12]; 0.987 (inactive) in [13]; 0.151 (inactive) in [14]; -0.582 (inactive) in assay [16].

For `COC(=O)[C@@]1(Cc2ccc(OC)cc2)[C@H]2c3cc(C(=O)N(C)C)n(CCO)c3C[C@H]2CN1C(=O)c1ccccc1`, the composite z-score in assay [1] was 0.494; in assay [2], 2.56; in assay [3], 0.152; in assay [4] it was -0.359; in assay [5], 0.993; in assay [6], 2.13. The composite z-score was -0.139 in assay [7]; 0.871 in assay [9]; 0.0365 in assay [10]; -1.15 in assay [11]; 1.96 in [15]; 0.333 in assay [17]. The figures for the composite z-score in [18], in [19] and in [20] were -1.13, -0.175 and -0.0521, respectively. Also, the z-score in assay [8] was 1.63 (inactive); in assay [12] it was -0.809 (inactive); in assay [13] it was 0.142 (inactive); in [14] it was -0.14 (inactive); in [16] it was -0.285 (inactive).

With `CCCC[C@@H]1C[C@H]1[C@@H](NC(=O)c1cccs1)c1ccc(C(F)(F)F)cc1`, the composite z-score in assay [1] is 0.211; in assay [2] it was -0.0988; in assay [3], -0.0783; in assay [4], -0.618; in assay [5], -0.845; in assay [6], -0.265. Further, the composite z-score was -0.743 in [7]; 0.0353 in assay [9]; 0.948 in assay [10]; 0.183 in assay [11]; -0.683 in [15]; -0.0009 in [17]. The figures for the composite z-score in [18], in [19] and in assay [20] were -0.345, -0.182 and -0.168, respectively. The z-score was -0.878 (inactive) in [8]; 1.19 (inactive) in [12]; 1.01 (inactive) in [13]; -0.0454 (inactive) in [14]; -1.72 (inactive) in [16].
